Each structure is given as a SMILES string.

The test can be described thus: Peg3 promoter luciferase inhibitors, potency, dose response, cell-based, HeLa, CREF/GAPDH counter-screen panel (AID 624167). The conditions noted are these: CREF/GAPDH counter-screens; run 2, dose range 1, at 100 µM (top of the series).
For orientation: inhibition means the drop in the measured response relative to a control, in per cent. On to `COc1ccc(-n2c(O)c(/C=N/Nc3nc(C)cc(C)n3)c3ccccc3c2=O)cc1OC`, for which the inhibition is -21.1%.

Turning to `O=c1c2ccccc2sc2nc(CCl)nn12`, the inhibition amounted to 99.3%.

Consider `CCCC(=O)NC(c1ccccc1)c1ccc2cccnc2c1O` (stereo unspecified), for which the inhibition worked out at 39.4%.

Take `O=C(N/N=C/c1c(O)ccc2ccccc12)c1ccc(CO)nc1`: the inhibition came to 3.42%.

As for `Cc1cc(C(=O)Nc2cccc(C(=O)O)c2)oc1C`, the inhibition came to 92.8%.

For `COc1ccc(C(NC(=O)C(C)C)c2ccc3cccnc3c2O)cc1` (stereo unspecified), the inhibition is 40.9%.

Take `CN(C)CC1CCC/C(=C\c2ccc(OC(=O)c3ccc(Cl)cc3)cc2)C1=O` (stereo unspecified): the inhibition stood at 84.9%.

As to `C/C(=N\NC(=O)c1cc(C2CC2)nc2ccccc12)c1ccc(O)cc1O`, the inhibition is -6.29%.

Consider `CCc1ccc(/C=C2\SC(=S)N(CCCC(=O)Nc3ccccn3)C2=O)cc1`, for which the inhibition turned out to be 25.6%.

Turning to `Cc1cc(C)c(C)c(S(=O)(=O)N2CCN(C(=O)c3cc(=O)[nH]c4ccccc34)CC2)c1C`, the inhibition came to 80.6%.

With `C(=N\Nc1ccc2ccccc2n1)/c1ccc2c(c1)OCCO2`, the inhibition came to 92%.

Turning to `COC1CC(C)C(OC)c2cc(O)cc(c2O)NC(=O)C(C)=CC=CC(C)C(OC(N)=O)C(C)=CC(C)C1OC` (stereo unspecified), the inhibition stood at 84.8%.

Turning to `COc1ccc(NC(=O)c2cc(-c3ccccn3)nc3ccccc23)cc1S(=O)(=O)N(C)C`, the inhibition amounted to 60.4%.

For the compound `COc1ccccc1Nc1nc(-c2sc(NC(=O)c3ccco3)nc2C)cs1`, the inhibition was determined as 19.4%.

Regarding `CN(C(=O)COC(=O)/C=C/c1cccc([N+](=O)[O-])c1)C1CCS(=O)(=O)C1` (stereo unspecified), the inhibition was -31.8%.

As to `CC(C)CCCCCCCCCCCCC(=O)NCC(=O)NC1C(O)C(O)C(Nc2ncnc3nc[nH]c23)OC1C(O)CO` (stereo unspecified), the inhibition is 98.2%.

Values taken from PubChem BioAssay AID624167 (Sanford-Burnham Center for Chemical Genomics, 2012).
